Screens: PubChem, National Center for Advancing Translational Sciences (NCATS)
Tau ThT inhib = inhibitors of human tau fibril formation, thioflavin T binding. P10636. recombinant tau K18 P301L, heparin-induced fibrillization, ThT fluorescence. Potency, µM (doses to about 57.4 µM), for inactives: at the highest dose activity, negative = inhibition, actives largely listed as inhibitors. 270,000 compounds, 2.1% hits. AID 1460; further: nearly all actives have a fitted effect of over 55% in size
Target sequence (P10636 561-689 P618L limits assumed): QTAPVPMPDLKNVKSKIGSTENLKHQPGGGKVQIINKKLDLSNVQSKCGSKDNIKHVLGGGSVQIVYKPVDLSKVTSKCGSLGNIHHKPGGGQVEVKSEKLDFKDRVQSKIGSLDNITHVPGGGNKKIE
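In this qHTS, human K18 P301L tau is incubated with compound and heparin for 6 hr at 37 C, and Thioflavin T fluorescence then reports fibril load.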
RORgamma inh = ROR gamma (mouse) transcription inhibition; P51450; Drosophila S2 Gal4-RORgamma UAS-luciferase reporter, 20 h; Potency, µM (doses to about 53.6 µM), for the others: at the top dose activity change, negative = inhibition, usual class: inhibitors; 310,000 compounds, 5.4% hits; further: nearly all actives have a fitted effect of over 60% in size
Target sequence (P51450 whole entry, looked up, the tested form may be a part): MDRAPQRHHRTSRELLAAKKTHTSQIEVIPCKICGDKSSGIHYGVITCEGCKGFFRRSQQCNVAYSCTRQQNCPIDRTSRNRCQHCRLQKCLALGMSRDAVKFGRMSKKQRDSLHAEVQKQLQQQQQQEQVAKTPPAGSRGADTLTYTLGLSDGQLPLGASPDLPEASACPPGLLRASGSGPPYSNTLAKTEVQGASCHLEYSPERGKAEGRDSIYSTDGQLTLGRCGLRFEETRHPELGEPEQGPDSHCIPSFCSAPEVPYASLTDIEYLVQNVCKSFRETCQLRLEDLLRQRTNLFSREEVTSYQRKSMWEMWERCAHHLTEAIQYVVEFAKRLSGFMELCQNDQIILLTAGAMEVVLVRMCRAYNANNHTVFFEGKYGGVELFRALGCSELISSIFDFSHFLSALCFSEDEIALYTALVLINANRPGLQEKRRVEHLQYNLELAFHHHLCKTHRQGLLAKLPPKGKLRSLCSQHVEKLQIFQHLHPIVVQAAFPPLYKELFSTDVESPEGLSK
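Read-out: Photinus luciferase luminescence; inhibitors lower reporter signal. Insect Schneider cells with Gal4-ROR gamma fusion under metallothionein promoter, UAS reporter; 700 uM final copper sulfate induction, 20 hr, ambient temperature.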
Tau fluor counter = counter-screen for tau fibril formation inhibitors; tau K18 P301L Alexa594 fluorescence, heparin fibrillization; Potency, µM (doses to about 57.7 µM), without a hit: at the top dose activity change, negative = decrease; 280,000 compounds, 0.93% hits; AID 1463; further: nearly all actives have a fitted effect of over 55% in size
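Human tau K18 P301L (15 uM unlabeled, 0.24 uM Alexa 594-labeled) in 100 mM sodium acetate pH 7 with 20 uM heparin, 6 hr at 37 C. ThT 30 uM added, 1 hr ambient; Alexa 594 FP and total fluorescence read at 555/632 nm.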
Gal4-VP16 FLuc = inhibits Gal4-VP16 luciferase reporter, ROR gamma counter-screen | 310,000 compounds, 3.5% hits | Potency, µM (doses to about 53.6 µM), for the others: top-dose activity, negative = inhibition, most hits filed as inhibitors | AID 2546 | Drosophila S2 Gal4-VP16 UAS-luciferase, luminescence, 20 h;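 further: Gal4-VP16 expression switched on by copper sulfate through the metallothionein promoter; nearly all actives have a fitted effect of over 50% in size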
Tau FP inhib = blocks human tau fibril formation measured by polarization; 280,000 compounds, 0.39% hits; AID 1468; P10636; Potency, µM (titrated, usually from 57.7 µM), without a hit: at the top dose activity, negative = inhibition, most hits filed as inhibitors; K18 P301L tau heparin fibrillization, Alexa594 FP, 6 h; further: nearly all actives have a fitted effect of over 55% in size
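Recombinant K18 P301L […], labeled with Alexa 594 at 0.24 uM over 15 uM unlabeled; heparin inducer 20 uM final; 37 C, 6 hr; FP endpoint.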
Numbers without * were called inactive; u = inconclusive; x = no result given; ! = not active in a repeat; [ ] = remark or other dose. The list is not random: actives were taken first. Their share in the collection is about 7.3%. The call rests on the fitted dose curve; in most records, active means well fitted curve in the direction sought with a large enough effect; inconclusive means small, poorly fitted or top-dose-only effect, or another doubt; inactive means no such curve, though single readings can be large; an effect the other way counts as inactive or inconclusive. On the % scale 0 is the no-effect control and ±100 the full control effect; potency means the concentration at half of the fitted maximal effect.

SMILES | Tau ThT inhib | RORgamma inh | Tau fluor counter | Gal4-VP16 FLuc | Tau FP inhib
CN(C)c1ncc2nc(-c3cccs3)c(=O)n(CCC#N)c2n1 | x | -14.2% | x | -6.5% | x
COc1cccc(NC(=O)CSc2nc3ccc(NC(=O)c4cccs4)cc3s2)c1 | 0.0% | x | 7.08µM*[quencher] | x | 7.94µM*
O=C(NN1C(=O)C2C(C1=O)C1C=CC2C12CC2)c1ccncc1 (centres undefined) | 10µM* | -3.7% | u | -6.6% | u
CCOC(=O)N1CCN(Cc2nc3cc(NC(=O)c4ccccc4[N+](=O)[O-])ccc3n2C(C)C)CC1 | -2.5% | x | -4.4% | x | -0.3%
COc1cccc(OCCNc2cc(Cl)ccc2[N+](=O)[O-])c1 | 8.91µM* | 9.4% | -29.9% | -4.8%[0.365 µM] | -3.9%
Cc1c(/C=N/NC(=O)CNc2ccccc2)c2ccccn2c1C(=O)c1ccc(Cl)cc1 | u | u | u | -3.3% | u
Cc1cc2nc(C3CCCN(C(=S)Nc4ccccc4C)C3)[nH]c2cc1C (centres undefined) | -8.3% | 20µM* | -12.1% | -15.1% | -4.3%
O=C(N/N=C\c1cc(Br)cs1)c1ccncc1 | -8.4% | 1.58µM* | -8.8% | 2.82µM* | -4.9%
N/C(=N\OC(=O)COc1ccc(Cl)cc1Cl)c1ccccn1 | -17.4% | 10µM* | -10.6% | u | -2.0%
Cc1ccc(S(=O)(=O)N2CCOCC2)cc1C(=O)Nc1nc2ccccc2[nH]1 | -6.5% | 15.8µM* | -5.0% | 17.8µM* | 9.1%
O=C(c1ccccc1)N1CCN(C2CCCCCC2)CC1 | -5.6% | -0.5% | 4.0% | 0.2% | 7.5%
CC(C)(C)c1ccc(S(=O)(=O)/C=C\C#N)cc1 | u | 0.631µM* | -16.2% | 0.794µM* | u
NC(=S)N/N=C/c1ccc(C(F)(F)F)cc1 | -0.6% | 5.01µM* | -0.2% | 5.62µM* | 2.9%
CC1CCCC2(C1)NC(=S)N(c1ccccc1)N2 (centres undefined) | u | 12.6µM* | -10.1% | -9.1% | -1.7%
Cc1ccc(NC2=C(NC(=O)c3ccccc3)C(=O)c3ccccc3C2=O)cc1Cl | 15.8µM* | u | u | u | u
COc1ccc(C(=O)CSC#N)cc1OC | 15.8µM* | 15.8µM* | -9.1% | u | u
COc1ccc(Nc2cc(C)c3ccccc3n2)cc1 | u | -34.8% | u | 1.2%[10 µM] | 9.8%
Clc1ccc(-c2csc(N/N=C/c3ccco3)n2)cc1 | 14.1µM* | -0.4% | 12.6µM*[quencher] | -12.1% | -4.1%
O=C(Nc1ccccc1)C1=C[C@@H](C2CCCCC2)C[C@@H](OCc2ccc(CO)cc2)O1 | u | 7.4% | -19.1% | -5.8% | -3.3%
CCCS(=O)(=O)N1CCCC(C(=O)N2CCCCC2)C1 (centres undefined) | x | 1.8% | x | -2.8% | x
CCN1C(=O)CSC1=Nc1ccc(OC)cc1 | x | -1.3% | x | -1.4% | x
CN(Cc1ccccc1)C(=S)NC(=O)c1ccccc1 | -0.8% | 1µM* | -0.9% | 2.82µM* | -3.3%
CCOc1cc(/C=C2\SC(=N)N(c3nonc3N)C2=O)ccc1OCCN1CCOCC1 | u | 3.16µM* | -14.7% | u | -7.8%
Cc1cc(NC(=O)CSc2nc(CCC3CCCC3)nc3ccccc23)no1 | -13.4% | 7.7% | -12.8% | -9.4%[0.365 µM] | -12.7%
CCOC(=O)c1c(NC(=O)C2=C(C)NC(=S)NC2c2ccc(F)cc2F)sc(C)c1C (centres undefined) | -12.0% | 2.82µM* | -20.7% | 6.31µM* | 4.9%
SMILES | Tau ThT inhib | RORgamma inh | Tau fluor counter | Gal4-VP16 FLuc | Tau FP inhib
N#CC1=C(N)N2C(=C(C#N)C13CCN(Cc1ccccc1)CC3)Nc1ccccc12 | -24.2% | -41.8% | -16.5% | 2.8% | 4.2%
CC(C)CN1CCC(=O)N([C@H](CO)Cc2ccccc2)CC1 | x | -27.0% | x | -2.2% | x
CCCCNC(=O)c1cnn2c(C)c(Cc3c(C)cc(C)cc3C)c(C)nc12 | u | x | -1.7% | x | -7.4%
CC(=O)N1CCC2(CCCN(c3ccc(-c4ccccc4)cc3)C2)CC1 | x | u | x | -24.5% | x
c1ccc(N2CCN(c3nc4cc5c(cc4s3)OCO5)CC2)cc1 | 2.51µM* | 18.1% | -18.1% | 3.8% | -3.7%
CCN(CC)c1ccc(/C=C2\C(=O)c3ccc(C(=O)O)cc3C2=O)cc1 | 2µM* | 11.2µM* | -7.4% | 10µM* | u
CC(C)OC(=O)C1=C(N)N2C(=O)CSC2=C(C(=O)OC(C)C)C1 | -14.8% | 10µM* | -1.6% | -5.1% | 3.7%
Cc1cccc(C)c1Nc1nnc(SCC(=O)c2ccc(Br)s2)s1 | -7.3% | -16.9% | -13.8% | -0.4% | -1.4%
COc1ccc(Nc2nc(N)c3cc(OC)c(OC)cc3n2)cc1 | u | x | 11.2µM*[quencher] | x | u
O=C(Nc1cc(Cl)ccc1Cl)Nn1cnnc1 | x | 13.4% | x | -1.2% | x
Clc1ccc(Oc2nc3c(Cl)cccc3s2)cc1Cl | -5.1% | 24.3% | -1.7% | 5.9% | -6.4%
N#Cc1c(-c2ccco2)cc(-c2ccccn2)nc1N | u | 10µM* | -28.2% | 11.2µM* | -6.4%
Fc1cc(F)cc(NC(=S)NN2CCOCC2)c1 | 12.0% | 10µM* | 9.6% | 7.4%[10 µM] | -0.6%
Cc1cc2c(cc1C)NC(c1c(C)n(C)n(-c3ccccc3)c1=O)C1=C(CC(C)(C)CC1=O)N2 (centres undefined) | u | 12.6µM* | -2.9% | -29.4% | -1.7%
CC1=C(CC/C(C)=N/NC(N)=S)C(C)(C)CCC1 | u | 1.78µM* | -10.7% | 2.82µM* | 8.9%
O=C(NCCc1ccccc1)c1c[nH]c2ccc(S(=O)(=O)Nc3ccccc3F)cc2c1=O | -5.8% | x | u | x | 12.6µM*
CCN(CC)C(=O)[C@@]1(c2ccccc2)C[C@@H]1CN | x | 11.8% | x | -4.6% | x
Cc1ccc(C(=O)/C=C/C(=O)c2ccc(C)cc2)cc1 | -10.3% | 5.01µM* | 2.8% | u | -6.6%
C/C(=N/Nc1nc(-c2ccccc2F)nc2ccccc12)c1ccccc1O | 10µM* | 3.16µM* | u | 7.94µM* | 6.4%
C=C(C)CNC(=S)N/N=C\c1ccc2c(c1)OCO2 | -8.7% | -5.8% | -14.4% | -0.4% | 4.2%
Cc1[nH]c2ccccc2c1/C=N/NC(=O)CCC(=O)NCc1ccccc1 | u | -14.7% | u | -2.1% | 9.0%
CCOC(=O)c1c(NC(=S)Nc2ccccc2)sc2c1CCN(CC)C2 | u | 7.9% | -10.6% | -3.2% | -8.7%
COc1cc(NC(=O)c2cccc3c2C(=O)N(C2CCCCC2)C3)cc(OC)c1 | -5.1% | x | -22.7% | x | -7.6%
CCOc1ccc(C2c3cc(OCC)c(OCC)cc3CC(=O)N2c2ccc(C(=O)O)cc2)cc1OCC (centres undefined) | -8.7% | x | -7.2% | x | 0.0%
Cc1cc(Sc2nnc(/N=C/N(C)C)s2)c2ccccc2n1 | -14.0% | 8.91µM* | -7.2% | u | 0.2%
Cc1cnc(C(=O)Nc2ccccc2-c2ccc(C)o2)cn1 | u | 7.08µM* | -18.0% | u | -5.8%
